The source of these data is PubChem BioAssay (EPA / NIEHS).

Results filed as inconclusive are left out. Activity calls are given as the source filed them. How the source made its calls, unless noted: active means hit-call score of the fitted dose curve at least 0.9, where 1 is the maximum; inconclusive means response in the unintended direction; inactive means score below 0.9.

Experiment [1] is described as follows: TAMU_PeakParms_SingleDonor1434_Asystole: Texas A&M University (TAMU) 1.5-hr Human Induced Pluripotent Stem Cell (iPSC)-derived Cardiomyocytes Calcium (Ca+2) Flux Assay for Cardiotoxicity: Asystole (quiescence of beating) (AID 2284328). Summed up: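 Average Ca2+-flux peak frequency (beats/s) was recorded in single-donor iPSC-derived cardiomyocytes after 90 min exposure (0.2–100 uM final, 0.5% DMSO). Asystole POD set as EC95 against DMSO, no preprocessing.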

The nature of experiment [2]: CCTE_Padilla_ZF_Score.General: CCTE's 144 Hour Post-fertilization zebrafish Assay Score for General Malformation, Padilla Lab (AID 2284411; active means hit-call score of the fitted dose curve at least 0.9, where 1 is the maximum; inactive means score below 0.9). Summed up:
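Wild-type zebrafish embryos were plated singly at 6-8 hpf in 10% Hanks' and exposed in sealed wells at 26C until rinsed on 5 dpf. At 6 dpf two blinded assessors scored mortality, hatching and malformations by stereomicroscopy; gain-of-signal versus DMSO.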

Experiment [3] has as its system SERPINA7 (gene 6906). Briefly: CCTE_GLTED_hTBG: CCTE's human Thyroxine-binding Globulin (TBG) Inhibition Assay, Great Lakes Toxicology and Ecology Division (GLTED) Lab (AID 2284343).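 Further: active chemicals lower fluorescence versus DMSO baseline by displacing probe.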 Summed up:
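hTBG + test chem, 2 h; ANSA probe displacement; fluorescence readout ex380/em475; DMSO = neg ctrl/baseline; cell-free.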

Experiment [4] is described as follows: VALA_TUBHUV_Antagonist_TubuleLength: VALA Sciences human Umbilical Vein Endothelial Tubule Formation (TUBHUV) Antagonism Assay (AID 2284325). Summed up:
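HUVEC–HDF co-culture (1:3) pre-grown 3 days with 10 ng/ml VEGF, then 3 days with compound plus VEGF. Fixed, nuclear and CD31 stained; total tubule length by imaging versus 0.1% DMSO; suramin 100 uM positive control.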

Experiment [5] relates to Brachyury (BRA) Protein Expression, Deisenroth Lab, TBXT (gene 6862). Briefly: CCTE_Deisenroth_DEVTOX-GLR_legacy_Bra: (Legacy) CCTE's DevTox GLR-Endo Assay Evaluation of Brachyury (BRA) Protein Expression, Deisenroth Lab (AID 2284329; active means hit-call score of the fitted dose curve at least 0.9, where 1 is the maximum; inactive means score below 0.9). Summed up:
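Human pluripotent RUES2-GLR line was exposed twice during 48 h differentiation to a 10-point series, 1 nM - 200 uM. Fraction of Bra-positive cells was scored by imaging against pluripotent baseline and fitted after 0.2% DMSO subtraction.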

The nature of experiment [6]: CCTE_Deisenroth_DEVTOX-GLR_legacy_CellCount: (Legacy) Viability Assessment in CCTE's DevTox GLR-Endo Assay, Deisenroth Lab (AID 2284331; active means hit-call score of the fitted dose curve at least 0.9, where 1 is the maximum; inactive means score below 0.9). To be noted: actives raise or lower the signal. Put shortly:
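Nuclei count by fluorescence high-content imaging (5 fields/well) after 48 h differentiation of RUES2-GLR cells. Two exposures, 24 h apart; 1 nM - 200 uM series; n=4. Bidirectional fit vs DMSO.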

Experiment [7] can be described thus: IUF_NPC1_cytotoxicity_72hr: Cytotoxicity Assessment at 72 hours in the Leibniz Research Institute for Environmental Medicine (IUF) Neural Progenitor Cell Proliferation Assay (NPC1) (AID 2284332).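 Further: rising LDH signal means more cytotoxicity.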 Summed up: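 Spheres of primary human neural progenitors are plated one per well on day 0 in growth-factor medium and dosed at once. After three days at 37C, supernatant LDH is measured fluorimetrically via resazurin reduction.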

Experiment [8] is described as follows: VALA_TUBIPS_Antagonist_CellCount: Viability Assessment in the VALA Sciences human iPS-derived Endothelial Tubule Formation (TUBIPS) Antagonism Assay (AID 2284335).
The nature of experiment [9]: VALA_MIGHUV1_ScratchOnly_WoundArea: VALA Sciences human Umbilical Vein Endothelial Cell Migration (MIGHUV) Assay, Area of Scratch Wound Inhibited Recovery (AID 2284336). Put shortly:
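HUVEC monolayers (9000 cells/well) were scratched after 24 h, dosed within 30 min (six concentrations, triplicate, 0.1% DMSO), allowed 24 h recovery, then fixed. Hoechst-stained nuclei in the wound imaged; cytochalasin D as reference.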

Experiment [10] in a line: VALA_TUBIPS_Agonist_CellCount: Viability Assessment in the VALA Sciences human iPS-derived Endothelial Tubule Formation (TUBIPS) Agonism Assay (AID 2284338).
The test system of experiment [11] is SRY-box transcription factor 17 (SOX17) Protein Expression, Deisenroth Lab, SOX17 (gene 64321). The experiment can be described thus: CCTE_Deisenroth_DEVTOX-GLR_legacy_Sox17: (Legacy) CCTE's DevTox GLR-Endo Assay Evaluation of SRY-box transcription factor 17 (SOX17) Protein Expression, Deisenroth Lab (AID 2284341; active means hit-call score of the fitted dose curve at least 0.9, where 1 is the maximum; inactive means score below 0.9). To be noted: actives raise or lower the signal. Put shortly: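 RUES2-GLR human pluripotent cells, seeded 24 h, then differentiated 48 h in defined media with two chemical exposures 24 h apart (1 nM - 200 uM, 10 points). Sox17+ fraction from high-content fluorescence imaging; bidirectional fit versus 0.2% DMSO.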

Experiment [12] concerns SRY-box transcription factor 2 (SOX2) Protein Expression, Deisenroth Lab, SOX2 (gene 6657). The experiment can be described thus: CCTE_Deisenroth_DEVTOX-GLR_legacy_Sox2: (Legacy) CCTE's DevTox GLR-Endo Assay Evaluation of SRY-box transcription factor 2 (SOX2) Protein Expression, Deisenroth Lab (AID 2284346; active means hit-call score of the fitted dose curve at least 0.9, where 1 is the maximum; inactive means score below 0.9). Summed up: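 hPSC RUES2-GLR, 384-well; 24 h seed → 48 h endoderm differentiation, 2 doses q24h, 1 nM–200 uM. Fix, nuclear dye, 5 fields/well. Sox2+ cells/cell count; cell positive if >5x BMAD over endoderm ctrl; gain direction vs DMSO.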

A short description of experiment [13]: CCTE_Deisenroth_H295R-HTRF_384WELL_ESTRADIOL: CCTE's H295R-HTRF Assay Evaluation of Estradiol Concentration, Deisenroth Lab (AID 2284361; active means hit-call score of the fitted dose curve at least 0.9, where 1 is the maximum; inactive means score below 0.9). Particulars: actives raise or lower the signal. Put shortly: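 H295R cells exposed 48 h to chemicals at 0.001 - 100 uM final (nine points, triplicate); estradiol in conditioned medium measured by HTRF immunoassay, fitted bidirectionally versus DMSO. Viability by CellTiter-Glo on same plates.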
On the technique in general: In TR-FRET formats the signal depends on donor and acceptor labels being close together.

Experiment [14] in a line: CCTE_Deisenroth_H295R-HTRF_384WELL_TESTOSTERONE: CCTE's H295R-HTRF Assay Evaluation of Testosterone Concentration, Deisenroth Lab (AID 2284373; active means hit-call score of the fitted dose curve at least 0.9, where 1 is the maximum; inactive means score below 0.9). To be noted: actives raise or lower the signal. Summed up: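 H295R cells were acclimated 24 h, then exposed 48 h to nine concentrations (0.001–100 uM final) in technical triplicate, n=5. Testosterone in conditioned medium was measured by HTRF (em 620/665 nm). Fitting was bidirectional versus DMSO; CellTiter-Glo viability ran on the same plates.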

Experiment [15] in a line: CCTE_Deisenroth_H295R-HTRF_384WELL_CTOX: Cytotoxicity Assessment in CCTE's H295R-HTRF Assay, Deisenroth Lab (AID 2284380). Put shortly:
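H295R adrenocortical carcinoma cells plated 24 h, then exposed 48 h to nine-point series 0.001–100 uM final, triplicate, n=5. ATP measured by CellTiter-Glo 2.0 luminescence on same plates after medium collection; loss versus DMSO.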

A short description of experiment [16]: CCTE_Mundy_HCI_iCellGluta_NOG_NeuronCount: CCTE's Neurite Outgrowth Assay in iCellGluta cells for Neuron Count, Mundy Lab (AID 2284340).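 Further: cells fixed about 48 h after compound addition.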 Summed up: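 Neuron count read by automated high-content imaging of Hoechst 33342 and betaIII-tubulin/Alexa Fluor-488 labelling in human iPSC glutamatergic neurons. Activity fitted relative to DMSO.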
Experiment [17] is described as follows: CCTE_Mundy_HCI_iCellGluta_NOG_NeuriteCount: CCTE's Neurite Outgrowth Assay in iCellGluta cells for Neurite Count, Mundy Lab (AID 2284342).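 Further: chemical exposure about 48 hours starting 2 hours after plating.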
The test system of experiment [18] is SRD5A2 (gene 6716). The experiment can be described thus: CCTE_Deisenroth_5AR_NBTE_ratio: CCTE's 5alpha-reductase NanoBRET Target Engagement Assay - Ratio, Deisenroth Lab (AID 2284322; active means hit-call score of the fitted dose curve at least 0.9, where 1 is the maximum; inactive means score below 0.9). Particulars: actives raise or lower the signal. Put shortly:
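HEK293T transiently expressing SRD5A2-NanoLuc; cells exposed to chemical (8-point, 10 nM - 29.9 uM) for 5 h total, testosterone tracer added for final 2 h. NanoBRET acceptor/donor ratio (650/460 nm), bidirectional fit vs DMSO.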
(BRET reads energy transfer from a luciferase to a nearby fluorophore.)

A short description of experiment [19]: VALA_TUBHUV_Agonist_TubuleLength: VALA Sciences human Umbilical Vein Endothelial Tubule Formation (TUBHUV) Agonism Assay (AID 2284337). Put shortly: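 HUVEC co-cultured with fibroblasts (1:3) 3 days in 10 ng/ml VEGF, then 3 days with compound plus VEGF; 0.1 % DMSO neutral control. Fixed, nuclear and CD31 stained; tubule length by fluorescence imaging.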

Regarding `COCCO`, the outcome in [1] and in experiment [2] was inactive.
Regarding `N#CSCSc1nc2ccccc2s1`, the AC50 in experiment [3] is 33.2 µM (active).
`CC(C)(c1ccc(O)cc1)c1ccc(O)cc1`: the AC50 was 75.1 µM (active) in experiment [4]; 49.5 µM (active) in experiment [5]; 35.6 µM (active) in [6]; 51.4 µM (active) in experiment [11]; 12.4 µM (active) in experiment [3]; 50.7 µM (active) in experiment [12]. Also, the AC50 in experiment [13] was 37 µM (active); in experiment [14], 0.804 µM (active); in [15] it was 15 µM (active). Besides, the result in experiment [1], in experiment [7], in experiment [8], in experiment [9] and in [10] was inactive.
Consider `OB(O)O`, for which the result in experiment [5], in experiment [6], in [11] and in experiment [12] was inactive.
`Cc1nn(C)c(Oc2ccccc2)c1C=NOCc1ccc(C(=O)OC(C)(C)C)cc1`: in experiment [7], the molecule was called inactive. Also, the results for the AC50 in experiment [16] and in experiment [17] were 6.47 µM (active) and 1.39 µM (active), respectively.
For the molecule `S=C([S-])NCCNC(=S)[S-].[Mn+2]`, the molecule was classed as inactive in [7].
Regarding `CC(C)CCCCCCc1ccc(O)cc1`, the outcome in experiment [18], in experiment [4], in [9], in [19] and in [10] was inactive. Besides, the AC50 in [3] is 5.2 µM (active).
For the molecule `CCCCC(CC)COC(=O)c1ccccc1C(=O)O` (configuration not stated), the molecule was classed as inactive in [5] and in [12]. In addition, the results for the AC50 in experiment [6], in [11] and in experiment [3] were 112 µM (active), 100 µM (active) and 18.3 µM (active), respectively.
For `O=C(O)C1(C(=O)Nc2ccc(Cl)cc2Cl)CC1`, the AC50 in [3] is 66 µM (active).
Consider `O=C(Nc1ccc([N+](=O)[O-])cc1Cl)c1cc(Cl)ccc1O`, for which the result in experiment [18] and in experiment [3] was inactive.
As to `C#CCOC(=O)[C@@H](C)Oc1ccc(Oc2ncc(Cl)cc2F)cc1`, the molecule was classed as inactive in experiment [7] and in [16]. For the same molecule, the AC50 in experiment [17] was 34 µM (active).

One may read the AC50 as the concentration at which the activity in the assay is half-maximal.
